From PubChem BioAssay (NCI)
This is part of a sample that, as a whole, favours compounds with a hit. Of some 83,000 tested, about 20% had one in any assay.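 Results are percent growth after 48 hours of single-concentration exposure. 100 means growth as in untreated cells, lower positive values show inhibition; negative values down to -100 show cell death.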 Values without a mark were called inactive. Calls of active or inactive are those of the source. How the source made its calls: active means growth percent below 10; inactive means the rest.

test system: MDA-MB-468 breast; experiment: NCI-60 one-dose screen, 48 h (100 = growth as untreated, 0 = no growth, -100 = all killed); details: 10 µM unless noted

Compound	growth
CCOC(=O)C1=C(C)NC(=O)NC1c1c(Cl)n(CCCl)c2ccccc12 (stereo not drawn)	97.2%
Oc1c(Br)cc(Cl)cc1C(c1cc(Cl)cc(Br)c1O)C(Cl)(Cl)Cl	-4.05% (active)
Nc1c(C(=O)Nc2ccccc2)sc2nc3c(cc12)CCCCC3	-9.1% (active)
